Results taken from PubChem BioAssay (EPA / NIEHS).
Calls of active or inactive are those of the source. Rule for the calls: active = hit-call score of the fitted dose curve at least 0.9, where 1 is the maximum; inactive = score below 0.9.

Columns and labels:
[1] = ATG_CRE_CIS: Attagene CIS-FACTORIAL HepG2 Assay for human cAMP Responsive Element (CRE) binding protein 3 (AID 2282926); conditions: HepG2 CRE cis-reporter, Attagene multiplexed mRNA; actives raise or lower the signal
Summary of the method: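 Readout: fluorescently labelled reporter transcripts resolved by capillary electrophoresis after RT-PCR, taken 24 h post-dosing in transfected HepG2. Endogenous transcription factor activity drives each cis-element reporter; gain or loss of signal fitted relative to DMSO control.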

[2] = target: CCAAT/enhancer-binding protein beta (Homo sapiens) (UniProt P17676); assay: ATG_C_EBP_CIS: Attagene CIS-FACTORIAL HepG2 Assay for human CCAAT/Enhancer Binding Protein (C/EBP) beta (AID 2282927); conditions: HepG2 Attagene cis-factorial transcription factor reporter; actives raise or lower the signal
Summary of the method: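 Changes in reporter mRNA, rather than exogenous chimeric receptor activity, reflect native C/EBP signalling in transfected HepG2 cells dosed for 24 h; transcripts are detected by RT-PCR and capillary electrophoresis.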

[3] = ATG_CMV_CIS: Attagene CIS-FACTORIAL HepG2 Assay for human CMV (Internal Marker) (AID 2282928); conditions: HepG2 CMV promoter reporter, transcription factor profiling; actives raise or lower the signal;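 note: endpoint acts as a background internal control marker rather than a target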
Summary of the method: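 Readout: fluorescent reporter cDNA fragments separated by capillary electrophoresis after RT-PCR and HpaI cut. Cells: HepG2 carrying transfected cis-promoter reporter constructs, dosed 24 h. Endpoint serves as background internal-marker control, fit bidirectionally versus DMSO.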

[4] = ATG_DR4_LXR_CIS: Attagene CIS-FACTORIAL HepG2 Assay for human Liver X Receptor (LXR), DR4 submotif (AID 2282929); conditions: HepG2 Attagene DR4 cis-reporter, mRNA transcription; actives raise or lower the signal
Summary of the method: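 Measures endogenous transcription factor activity via a DR4-driven reporter transcript in human HepG2 cells. Compounds incubated 24 h; mRNA quantified by RT-PCR and capillary electrophoresis, analysed as gain or loss of signal versus DMSO.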

[5] = ATG_AP_1_CIS: Attagene CIS-FACTORIAL HepG2 Assay for human Activator Protein 1 (AP-1) (AID 2282931); conditions: HepG2 Attagene cis-factorial AP-1 reporter mRNA; actives raise or lower the signal
Summary of the method: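 Bidirectional concentration-response fitting against DMSO controls. Underlying signal: reporter mRNA from cis-promoter constructs in transiently transfected HepG2, measured after 24 h by RT-PCR and capillary electrophoresis.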

[6] = ATG_AP_2_CIS: Attagene CIS-FACTORIAL HepG2 Assay for human Activator Protein 2 (AP-2) (AID 2282932); conditions: HepG2 AP-2 cis-reporter, Attagene transcription factor profiling; actives raise or lower the signal
Summary of the method: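 Endogenous transcription factor activity is reported through transfected multiplex reporter constructs in HepG2, after 24 h of compound exposure. Transcripts were quantified by RT-PCR and capillary electrophoresis of fluorescent fragments. Bidirectional fit against DMSO.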

[7] = ATG_BRE_CIS: Attagene CIS-FACTORIAL HepG2 Assay for human Bone Morphogenetic Protein (BMP) Response Element (BRE) (AID 2282933); conditions: HepG2 BMP response element reporter, Attagene transcription factor profiling; actives raise or lower the signal
Summary of the method: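 HepG2 cells transiently transfected with multiplexed cis-element reporter units were dosed with chemical for 24 h. Reporter mRNA was measured by RT-PCR with fluorescent labelling, HpaI digestion and capillary electrophoresis; bidirectional fitting relative to DMSO.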

[8] = target: Retinoic acid receptor alpha (Homo sapiens) (UniProt P10276); assay: ATG_DR5_RAR_CIS: Attagene CIS-FACTORIAL HepG2 Assay for human Retinoic Acid Receptor Alpha (RARE), DR5 submotif (AID 2282934); conditions: HepG2 Attagene cis-factorial RARE DR5 reporter, mRNA; actives raise or lower the signal
Summary of the method: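 HepG2, transient cis-reporter transfection, 24 h exposure. mRNA readout: RT-PCR, FAM label, HpaI cut, capillary electrophoresis. DMSO baseline, gain/loss fitting.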

[9] = target: Transcription factor E2F1 (Homo sapiens) (UniProt Q01094); assay: ATG_E2F_CIS: Attagene CIS-FACTORIAL HepG2 Assay for human E2F Transcription Factor 1 (AID 2282935); conditions: HepG2 Attagene cis-reporter, E2F reporter RNA transcripts; actives raise or lower the signal
Summary of the method: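 Gain or loss of reporter transcript, fitted against DMSO, reflects E2F1-driven transcription. Transiently transfected HepG2 dosed 24 h before RNA isolation. Quantified by fluorescent RT-PCR products separated by capillary electrophoresis.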

[10] = ATG_E_Box_CIS: Attagene CIS-FACTORIAL HepG2 Assay for human Enhancer Box (E-box) (AID 2282936); conditions: HepG2 E-box cis-reporter transcription, actives raise or lower the signal
Summary of the method: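 E-box-driven reporter transcripts measured in transiently transfected HepG2 after 24 h exposure: RNA reverse-transcribed, PCR-amplified, fluorescently labelled, digested and resolved by capillary electrophoresis. Gain or loss relative to DMSO.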

[11] = ATG_M_61_CIS: Attagene CIS-FACTORIAL HepG2 Assay for M61 Transcription Factor (Internal Marker) (AID 2282937); conditions: HepG2 Attagene CIS-FACTORIAL M61 internal marker reporter; actives raise or lower the signal
Summary of the method: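 Fluorescence from labelled cDNA fragments, separated by capillary electrophoresis, quantifies reporter induction. HepG2 cells bearing transiently transfected cis-promoter MRTUs were incubated with test chemical for 24 h; DMSO defined baseline for gain/loss fitting.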

[12] = ATG_EGR_CIS: Attagene CIS-FACTORIAL HepG2 Assay for human Early Growth Response 1 (EGR1) (AID 2282938); conditions: HepG2 Attagene CIS-FACTORIAL EGR reporter mRNA; actives raise or lower the signal
Summary of the method: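 Cell-based multiplex transcription assay: HepG2 carrying transfected cis-element reporter units, 24 h chemical treatment. Fluorescence from capillary electrophoresis of RT-PCR products gives mRNA levels; fitting is bidirectional relative to DMSO.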

[13] = ATG_M_19_CIS: Attagene CIS-FACTORIAL HepG2 Assay for M19 Transcription Factor (Internal Marker) (AID 2282939); conditions: HepG2 Attagene CIS-FACTORIAL M19 internal marker reporter; actives raise or lower the signal
Summary of the method: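 HepG2 cells transiently transfected with cis-regulated multiple reporter transcription units were dosed for 24 h; reporter mRNA was quantified by RT-PCR, 6-FAM primer-extension labelling, HpaI digestion and capillary electrophoresis, with bidirectional fitting against DMSO baseline.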

[14] = ATG_ERE_CIS: Attagene CIS-FACTORIAL HepG2 Assay for Estrogen Response Element (ERE) (AID 2282940); conditions: HepG2 ERE cis-reporter, Attagene RNA transcript; actives raise or lower the signal
Summary of the method: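 HepG2 cells transiently transfected with cis-promoter-driven multiplexed reporter transcription units report endogenous TF activity. After 24 h compound exposure, reporter mRNA is quantified by RT-PCR with capillary electrophoresis fluorescence; bidirectional fitting versus DMSO baseline.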

[15] = ATG_Ets_CIS: Attagene CIS-FACTORIAL HepG2 Assay for human Erythroblast Transformation Specific (ETS) (AID 2282941); conditions: HepG2 ETS cis-reporter transcription, actives raise or lower the signal
Summary of the method: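 RT-PCR/capillary electrophoresis fluorescence read-out of reporter mRNA; HepG2 transient multi-reporter transfection; 24 h compound exposure; gain or loss of signal fitted bidirectionally relative to DMSO.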

[16] = target: Hepatocyte nuclear factor 3-beta (Homo sapiens) (UniProt Q9Y261); assay: ATG_FoxA2_CIS: Attagene CIS-FACTORIAL HepG2 Assay for human Forkhead box A2 (FOXA2) (AID 2282942); conditions: HepG2 cis-reporter transcription factor activity, 24 h; actives raise or lower the signal
Summary of the method: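 In transiently transfected human HepG2 cells, promoter-driven reporter mRNA levels after 24 h chemical exposure are determined via RT-PCR with capillary electrophoresis. DMSO serves as baseline for bidirectional fitting.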

[17] = ATG_FoxO_CIS: Attagene CIS-FACTORIAL HepG2 Assay for human Forkhead box O (FoxO) (AID 2282943); conditions: HepG2 Attagene cis-reporter, FoxO element, mRNA; actives raise or lower the signal
Summary of the method: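 Human hepatoma HepG2 cells carry transiently introduced reporter transcription units controlled by cis promoter elements. Chemical treatment lasted 24 h, and mRNA signal was compared with DMSO.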

[18] = ATG_GATA_CIS: Attagene CIS-FACTORIAL HepG2 Assay for human GATA Binding Protein (AID 2282944); conditions: HepG2 GATA cis-element reporter, Attagene multiplex mRNA; actives raise or lower the signal
Summary of the method: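 HepG2 cells transiently transfected with multiplexed cis-element reporter units reflecting endogenous transcription factor activity; reporter mRNA measured after 24 h dosing by RT-PCR, 6-FAM labeling, HpaI digestion and capillary electrophoresis. Bidirectional fitting versus DMSO baseline.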

[19] = ATG_GLI_CIS: Attagene CIS-FACTORIAL HepG2 Assay for human Zinc Finger Protein GLI1 (AID 2282945); conditions: HepG2, Attagene cis-factorial reporter mRNA, GLI element; actives raise or lower the signal
Summary of the method: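 Bidirectional curve fits relative to DMSO, using reporter mRNA levels from RT-PCR plus capillary electrophoresis. Cells were HepG2 transiently carrying cis-regulated reporter constructs, harvested 24 h after dosing.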

[20] = target: Aryl hydrocarbon receptor (Homo sapiens) (UniProt P35869); assay: ATG_Ahr_CIS: Attagene CIS-FACTORIAL HepG2 Assay for human Aryl Hydrocarbon Receptor (Ahr) (AID 2282930); conditions: HepG2 AhR cis-factorial reporter transcription; actives raise or lower the signal
Summary of the method: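 HepG2, transient MRTU (cis) transfection, 24 h exposure. RNA → cDNA → PCR → 6-FAM primer extension → HpaI 2 h 37 C → CE. Fit: bidirectional, DMSO baseline.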

Measured: AC50

Chain of Transcription factor E2F1 (Homo sapiens) (Q01094 whole entry, looked up): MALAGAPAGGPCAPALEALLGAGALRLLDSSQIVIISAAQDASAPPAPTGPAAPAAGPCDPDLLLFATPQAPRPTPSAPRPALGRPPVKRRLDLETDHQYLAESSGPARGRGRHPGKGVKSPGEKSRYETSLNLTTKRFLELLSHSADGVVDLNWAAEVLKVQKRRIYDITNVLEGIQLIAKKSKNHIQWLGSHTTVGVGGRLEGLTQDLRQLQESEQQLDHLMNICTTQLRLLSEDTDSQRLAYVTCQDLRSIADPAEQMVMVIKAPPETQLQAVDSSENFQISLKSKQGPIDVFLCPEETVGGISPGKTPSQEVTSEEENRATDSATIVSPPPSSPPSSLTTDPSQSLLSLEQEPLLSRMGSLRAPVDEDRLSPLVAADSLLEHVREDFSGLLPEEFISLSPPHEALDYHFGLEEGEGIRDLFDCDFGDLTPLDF
Chain of CCAAT/enhancer-binding protein beta (Homo sapiens) (P17676 whole entry, looked up): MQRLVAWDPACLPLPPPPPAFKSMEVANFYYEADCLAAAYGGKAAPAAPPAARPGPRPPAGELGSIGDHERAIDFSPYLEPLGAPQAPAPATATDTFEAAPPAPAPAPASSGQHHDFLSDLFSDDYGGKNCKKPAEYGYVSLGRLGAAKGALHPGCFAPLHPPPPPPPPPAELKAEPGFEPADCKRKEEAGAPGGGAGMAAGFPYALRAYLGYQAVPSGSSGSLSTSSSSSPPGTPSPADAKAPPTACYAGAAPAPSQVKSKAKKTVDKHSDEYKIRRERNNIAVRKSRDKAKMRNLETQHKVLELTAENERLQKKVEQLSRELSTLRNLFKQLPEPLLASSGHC
Chain of Aryl hydrocarbon receptor (Homo sapiens) (P35869 whole entry, looked up): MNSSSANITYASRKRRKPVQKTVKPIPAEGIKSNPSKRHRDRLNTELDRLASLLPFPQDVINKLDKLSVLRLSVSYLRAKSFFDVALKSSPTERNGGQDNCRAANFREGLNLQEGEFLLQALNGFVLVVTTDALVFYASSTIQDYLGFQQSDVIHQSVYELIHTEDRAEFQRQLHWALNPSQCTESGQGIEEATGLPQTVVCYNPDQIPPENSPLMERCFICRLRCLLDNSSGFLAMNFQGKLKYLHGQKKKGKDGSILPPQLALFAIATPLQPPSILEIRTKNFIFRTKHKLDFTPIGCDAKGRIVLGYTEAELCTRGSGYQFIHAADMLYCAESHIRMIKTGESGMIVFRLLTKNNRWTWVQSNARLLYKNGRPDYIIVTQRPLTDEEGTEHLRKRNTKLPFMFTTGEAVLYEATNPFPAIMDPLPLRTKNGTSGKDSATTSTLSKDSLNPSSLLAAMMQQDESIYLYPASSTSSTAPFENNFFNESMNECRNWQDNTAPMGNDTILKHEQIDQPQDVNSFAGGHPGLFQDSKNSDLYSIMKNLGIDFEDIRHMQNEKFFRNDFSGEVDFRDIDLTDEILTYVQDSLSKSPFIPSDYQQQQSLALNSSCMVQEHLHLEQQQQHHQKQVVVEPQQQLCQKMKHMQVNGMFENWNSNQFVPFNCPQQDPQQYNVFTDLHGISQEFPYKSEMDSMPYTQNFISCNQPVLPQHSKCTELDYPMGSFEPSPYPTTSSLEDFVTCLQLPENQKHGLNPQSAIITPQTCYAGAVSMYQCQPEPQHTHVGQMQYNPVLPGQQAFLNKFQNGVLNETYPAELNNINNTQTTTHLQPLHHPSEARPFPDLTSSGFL
Chain of Hepatocyte nuclear factor 3-beta (Homo sapiens) (Q9Y261 whole entry, looked up): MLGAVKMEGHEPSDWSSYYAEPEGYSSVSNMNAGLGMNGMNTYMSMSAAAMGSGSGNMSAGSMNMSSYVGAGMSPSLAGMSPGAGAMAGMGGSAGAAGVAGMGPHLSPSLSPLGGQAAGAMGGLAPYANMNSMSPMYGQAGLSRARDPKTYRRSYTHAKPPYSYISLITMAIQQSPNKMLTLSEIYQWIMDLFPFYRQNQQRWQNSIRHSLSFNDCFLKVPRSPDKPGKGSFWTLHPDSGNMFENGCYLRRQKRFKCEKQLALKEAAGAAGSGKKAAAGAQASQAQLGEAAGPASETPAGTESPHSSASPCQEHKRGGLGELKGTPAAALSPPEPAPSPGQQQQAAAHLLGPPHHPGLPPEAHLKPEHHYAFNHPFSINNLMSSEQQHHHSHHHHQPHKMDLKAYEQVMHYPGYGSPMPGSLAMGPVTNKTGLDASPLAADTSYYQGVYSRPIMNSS
Chain of Retinoic acid receptor alpha (Homo sapiens) (P10276 whole entry, looked up): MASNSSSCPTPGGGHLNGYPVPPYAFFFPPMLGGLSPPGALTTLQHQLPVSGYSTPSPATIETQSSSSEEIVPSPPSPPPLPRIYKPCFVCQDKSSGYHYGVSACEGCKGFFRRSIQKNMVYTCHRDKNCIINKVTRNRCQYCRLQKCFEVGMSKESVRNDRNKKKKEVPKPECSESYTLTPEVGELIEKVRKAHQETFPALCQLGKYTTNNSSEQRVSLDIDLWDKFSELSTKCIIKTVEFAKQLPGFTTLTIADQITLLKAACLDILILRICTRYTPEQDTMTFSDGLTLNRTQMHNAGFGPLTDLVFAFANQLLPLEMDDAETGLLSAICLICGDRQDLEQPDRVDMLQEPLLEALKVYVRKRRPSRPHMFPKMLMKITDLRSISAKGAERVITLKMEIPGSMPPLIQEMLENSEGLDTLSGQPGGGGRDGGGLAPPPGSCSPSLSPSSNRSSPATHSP

Cc1ccccc1C
inactive: [1] | [2] | [3] | [4] | [5] | [6] | [7] | [8] | [9] | [10] | [11] | [12] | [13] | [14] | [15] | [16] | [17] | [18] | [19]

C=CC=CC=CCCCCC
inactive: [1] | [2] | [3] | [4] | [20] | [5] | [7] | [8] | [9] | [10] | [11] | [12] | [13] | [14] | [15] | [16] | [17] | [18] | [19]

c1ccc(-c2ccccn2)nc1
inactive: [1] | [2] | [3] | [4] | [20] | [5] | [6] | [7] | [8] | [12] | [13] | [14] | [15] | [17] | [18] | [19]
active: [10] 61.2 µM

CC(C)=CCC[C@H](C)CCO
inactive: [1] | [2] | [3] | [4] | [20] | [5] | [7] | [8] | [9] | [10] | [11] | [12] | [13] | [14] | [15] | [17] | [18] | [19]

CCCCC(CC)CCC(CC(C)C)OS(=O)(=O)O (stereo not given)
active: [1] 142 µM | [5] 139 µM
inactive: [2] | [3] | [4] | [6] | [7] | [8] | [9] | [10] | [11] | [12] | [13] | [14] | [15] | [16] | [17] | [18] | [19]

C=CC(=O)OCC(Br)CBr (stereo not given)
inactive: [1] | [5] | [6] | [7] | [8] | [9] | [11] | [13] | [14] | [15] | [17] | [18] | [19]
active: [2] 180 µM | [3] 100 µM | [4] 53.4 µM | [10] 72.9 µM | [12] 52.8 µM | [16] 131 µM

Nc1ccc(N=Nc2ccccc2)c(N)n1
active: [4] 48.5 µM | [20] 23.5 µM | [10] 70.9 µM | [12] 70.5 µM
inactive: [1] | [2] | [3] | [5] | [7] | [8] | [9] | [11] | [13] | [14] | [15] | [17] | [18] | [19]

OCCCS
inactive: [1] | [2] | [3] | [4] | [5] | [6] | [7] | [8] | [9] | [10] | [11] | [12] | [13] | [14] | [15] | [16] | [17] | [18] | [19]

Cc1cccc(C(=O)O)c1
inactive: [1] | [2] | [3] | [4] | [5] | [6] | [7] | [8] | [9] | [10] | [11] | [12] | [13] | [14] | [15] | [16] | [17] | [18] | [19]

O=c1[nH]nc(-c2ccc([N+](=O)[O-])o2)o1
inactive: [1] | [2] | [3] | [4] | [6] | [7] | [8] | [9] | [10] | [11] | [12] | [13] | [14] | [15] | [16] | [17] | [18] | [19]
active: [5] 87.6 µM

CC(C)(C)c1n[nH]c(=O)n(N)c1=O
inactive: [1] | [2] | [3] | [4] | [5] | [6] | [7] | [8] | [9] | [10] | [11] | [12] | [13] | [14] | [15] | [16] | [17] | [18] | [19]

C=C[Si](OC(C)=O)(OC(C)=O)OC(C)=O
inactive: [1] | [2] | [3] | [4] | [20] | [5] | [7] | [8] | [10] | [11] | [12] | [13] | [14] | [15] | [16] | [17] | [18] | [19]

O=C1CCCCCN1SSN1CCCCCC1=O
active: [1] 147 µM | [10] 182 µM | [12] 162 µM | [19] 155 µM
inactive: [2] | [3] | [4] | [5] | [6] | [7] | [8] | [9] | [11] | [13] | [14] | [15] | [16] | [17]

Clc1nc2ccccc2s1
inactive: [1] | [2] | [3] | [4] | [5] | [6] | [7] | [8] | [9] | [10] | [11] | [12] | [13] | [14] | [15] | [16] | [17] | [18] | [19]
